According to the supplement of paper PMC10681739:

How the values were obtained:
ETS1 [1] = target: T1, ETS1 (UniProt P14921); test: ETS1 binding intensity (PBM fluorescence), ETS1 alone (arbitrary fluorescence units); higher = stronger binding; conditions: ETS1 concentration 1 nM; RUNX1 concentration 0 nM
T1 sequence: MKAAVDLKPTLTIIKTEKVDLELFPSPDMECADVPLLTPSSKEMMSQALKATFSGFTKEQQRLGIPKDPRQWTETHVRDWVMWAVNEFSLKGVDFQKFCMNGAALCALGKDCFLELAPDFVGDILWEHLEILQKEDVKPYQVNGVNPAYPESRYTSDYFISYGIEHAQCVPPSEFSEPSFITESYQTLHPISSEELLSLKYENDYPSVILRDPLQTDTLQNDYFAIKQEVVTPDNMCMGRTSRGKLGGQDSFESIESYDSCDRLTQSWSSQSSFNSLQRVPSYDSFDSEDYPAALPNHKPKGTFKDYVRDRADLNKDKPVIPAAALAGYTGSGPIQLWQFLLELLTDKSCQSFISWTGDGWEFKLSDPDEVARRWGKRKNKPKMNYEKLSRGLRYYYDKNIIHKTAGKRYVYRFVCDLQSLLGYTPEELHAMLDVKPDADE

RUNX1 [2] = target: RUNX1 (UniProt Q01196); test: RUNX1 binding intensity (PBM fluorescence), RUNX1 alone (arbitrary fluorescence units); higher = stronger binding; conditions: RUNX1 concentration 2 nM; ETS1 concentration 0 nM
Chain of RUNX1 (Q01196 whole entry): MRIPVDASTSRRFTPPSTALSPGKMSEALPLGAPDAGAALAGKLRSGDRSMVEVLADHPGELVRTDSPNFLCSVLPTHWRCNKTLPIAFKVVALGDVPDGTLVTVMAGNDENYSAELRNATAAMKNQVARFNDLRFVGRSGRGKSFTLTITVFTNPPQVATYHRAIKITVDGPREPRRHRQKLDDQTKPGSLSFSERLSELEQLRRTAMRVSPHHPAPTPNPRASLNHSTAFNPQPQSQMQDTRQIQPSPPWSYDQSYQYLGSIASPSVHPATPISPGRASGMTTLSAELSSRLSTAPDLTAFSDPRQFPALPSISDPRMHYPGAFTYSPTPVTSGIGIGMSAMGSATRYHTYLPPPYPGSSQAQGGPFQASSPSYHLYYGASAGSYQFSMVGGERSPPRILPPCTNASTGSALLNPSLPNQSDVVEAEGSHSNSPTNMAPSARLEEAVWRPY
Description: (§1)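 Cooperative gcPBM on 36-bp genomic probes with neighbouring ETS1 and RUNX1 sites. Recombinant human RUNX1 (2 nM) was incubated alone or with ETS1 (25 nM) and detected with anti-RUNX1 antibody plus Alexa488 secondary. Values are medians over 4 replicate spots; the RUNX1+ETS1 data were normalised to the RUNX1-only data. The probes sit in constant array flanks that are not printed.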

ETS1 [3] = target: T1, ETS1; test: ETS1 binding intensity (PBM fluorescence) in presence of RUNX1, normalised to ETS1-only experiment (arbitrary fluorescence units); higher = stronger binding; conditions: ETS1 concentration 1 nM; RUNX1 concentration 25 nM
RUNX1 [4] = target: RUNX1 (UniProt Q01196); test: RUNX1 binding intensity (PBM fluorescence) in presence of ETS1, normalised to RUNX1-only experiment (arbitrary fluorescence units); higher = stronger binding; conditions: RUNX1 concentration 2 nM; ETS1 concentration 25 nM
Description: as §1
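For RUNX1 binding intensity (PBM fluorescence) in presence of ETS1, normalised to RUNX1-only experiment in this document: Full-length recombinant human ETS1 or RUNX1 bound to double-stranded 36-bp genomic probes on microarrays, detected by protein-specific primary antibody and Alexa488 secondary, spot fluorescence as median of four replicate spots.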
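For RUNX1 binding intensity (PBM fluorescence), RUNX1 alone in this document: Full-length recombinant human RUNX1 bound to double-stranded 36-bp genomic probes on a high-density microarray, scored as Alexa488 fluorescence per spot via anti-RUNX1 antibody, median of four replicate spots.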

Sequence | ETS1 binding intensity (ETS1 [1]) | RUNX1 binding intensity (RUNX1 [2]) | ETS1 binding intensity (ETS1 [3]) | RUNX1 binding intensity (RUNX1 [4])
TGTTTTTGTTTCCGTTTACAAACCACAACAAAGGTG | 736 | 2390 | 1620 | 4730
GGACCGGAAGTTAAGGCGTTCGCGGCGTGTGGTAAG | 8560 | 626 | 11800 | 1560
ACTGAACAAACCGGATGTGGTTCCCACCTGCAATCT | 25000 | 850 | 29500 | 11400
GAAAGGGTTCATCCAGGAAACCACAACCCAGTGCCG | 808 | 1440 | 1820 | 2110
CCATTCACGGGCTTCCGCGGTGTCCCCACCCCCTAA | 724 | 1080 | 760 | 1160
ACACCTCAGGCAGGATGTGGTAGGGGTTGCCCCAGA | 3730 | 1020 | 6810 | 2700
GGCTCGGTGCTGCTTCCTGTGTGGTCAGGATCACAG | 1870 | 846 | 4270 | 1790
CTAACCCTTCTCTTCCTGCAAAAACCACAACAAAGG | 640 | 2250 | 1720 | 3580
GAGGCGACCCACATCCGCTGTGCGGGGGCAACTGCA | 957 | 729 | 1270 | 6600
ATTACAGGAAGTATGTCCTCCTCTGCCTAACCACTG | 2270 | 831 | 2210 | 1270
CTTACAGTCACAACAGGATGTGGTTTGACATTTACT | 6780 | 869 | 32800 | 3860
TCTCTTCCTGTGATGGAAATACATTGAGGTTTGCGA | 523 | 787 | 743 | 1740
ACAGACCAGGGGATTTCCTGTGGGTGGAGTCCTCAG | 859 | 676 | 771 | 1500
GAGTTCTAGACTACAGGATGTGGTTAGAAGAAAAGA | 4670 | 837 | 56900 | 4800
AGGCCCCGCCCCTTCCGCCCACAGAGCCCGCCACTT | 779 | 1100 | 1000 | 1730
AGAAACATCCTGCCCAGCCACCTGACCACAAGGCAC | 377 | 1280 | 1070 | 3130
GCAGAGAGATTGGCCGGATGCGGTGGCTCACGCCTT | 4850 | 683 | 8930 | 1140
CCTGGTCCGGAAGCGCTGTCCCCGCCTCCCGCATAG | 1950 | 822 | 2430 | 1430
TACAGCCAGGAAATGGGGAGGGTGCTGCGGGCGGCA | 858 | 742 | 1680 | 917
CCACCGTCCCCGGAAATAACCGCGCCTGCCTCTCAA | 1940 | 1330 | 3290 | 2090
CTAGCAGGAAACAGACAGACCCAGCCACAGAATCTC | 470 | 919 | 519 | 884

Sequence | ETS1 binding intensity (ETS1 [1]) | RUNX1 binding intensity (RUNX1 [2]) | ETS1 binding intensity (ETS1 [3]) | RUNX1 binding intensity (RUNX1 [4])
TTGACTCGGGAATGTCCGGTCGTGGTAAGCAGGGTG | 770 | 683 | 858 | 999
GCACCCTTCCTGCTTCCCACAGTGTGGTATAAGAGG | 412 | 965 | 475 | 1560
GTTGTGCTCTTTCCTGCTTCCCGCAGTTTTTTAGTT | 626 | 1470 | 921 | 1890
TGTGAACTGACAGGATGTGGTACAAGGCTTACAAAG | 4830 | 730 | 8820 | 1780
AGAACAAAACAGGAAATAGTGGTTTGCAAAAATATA | 5780 | 736 | 8400 | 1730
CCACCACTCTAAGCAGGATGCGGTGCGACCCAAGAG | 1390 | 815 | 2470 | 972
AGCGCGCCGCCGACCGGATGCGGGAACTGGGCTCGG | 11800 | 715 | 19400 | 1550
AAGTGGAGAGCGGAAGTGAGCTGTGGGTGACTGCAG | 6780 | 759 | 8400 | 1240
CTGCCTGGCACAGGATGTGGTCATTTGTGCTGAGGA | 5880 | 730 | 17900 | 4420
TCTGGAGAAGCAGGATGTGGTTTGCAAGAGGCTTGC | 4750 | 774 | 16700 | 4750
AGTGGATAGCACTTCCTTCTCTTACCACAGTTCCTT | 365 | 1020 | 558 | 1610
GCAGAGAGGAAGTGTGGGGGTGGAGGAGGCCGCAGA | 681 | 828 | 973 | 1000
CAGGGTGGAAACAGGAAGAGAAACCACACTTAACCT | 1540 | 845 | 7190 | 1070
GAGAGGAGGATGTTGTCAGATACCCACAAATGAGAA | 566 | 812 | 621 | 889
GACAGCAACTCCACTTCCTGTGGGCGAGGGCCCTGT | 1850 | 835 | 2270 | 1790
CCCTGCCATTTCCTGCCCAATACCGCGTATGCAACT | 1630 | 1780 | 1700 | 4240
TGAAGCCATGGTTTCCTGTCTGCGGCTCAGATCAAG | 1020 | 717 | 1600 | 1490
GTGGGGCGGGCTTCCGGCGCTCCCACCGCGAGCCGA | 921 | 790 | 1050 | 1500
TTTGAGCGGGCAGGATGTGGTGACAATGATACTGCA | 4280 | 750 | 8140 | 2370
GTGAGTCACTTCCTGACCATGTGGGTTTTTGGTACG | 568 | 823 | 937 | 2090
GAAGCAGACAGGAAGTGGGTCTGAGCGGTGGAGGGA | 7670 | 690 | 8610 | 1910

Sequence | ETS1 binding intensity (ETS1 [1]) | RUNX1 binding intensity (RUNX1 [2]) | ETS1 binding intensity (ETS1 [3]) | RUNX1 binding intensity (RUNX1 [4])
TCCCTCATGAGCTTCTTCCGCCCGCAACACGAGACT | 481 | 1280 | 481 | 1840
GAAACAATTTCCTGTACCTCTGTGGTAAAAATGATA | 1040 | 945 | 1650 | 2610
TCTGTCGCACATCCGGTGTGAGCTGCGGGGCGGTGG | 7930 | 753 | 10600 | 1640
CCCCTCTCTCCCACTTCCTGTGGTCTCAGTCTTTGT | 3360 | 1500 | 4840 | 4960
AGCTCTGCCAGGAAGTGAGAACCACAGGCCTCCCCT | 1570 | 837 | 3140 | 1350
GAAGCGGAAGTCGCTGAGGGGTGGTGAAGCGGTTGG | 1930 | 710 | 2420 | 1010
AACACCTCACACTTCCTGCCCACAAGATAAGAGCCT | 895 | 1660 | 1910 | 3120
ACTACAACTTCCGACTTGCATCACTGCGGTGGCGCT | 425 | 942 | 573 | 1830
GCGGGCAGGATCTTCCTGTGGTTTGCCTTGCCCACT | 388 | 904 | 653 | 2190
GCTTGCTCCCACAGGAAACCGCAGGCTTCGGGCACA | 3190 | 7370 | 9810 | 12000
ACACAAACAGGAAGTGTTTGTGGTCCCTGCCTTTAG | 7210 | 748 | 14500 | 1590
TTCTTCCGGCAACTGCTGCTGAGGCTGCGGTGGCGG | 455 | 799 | 899 | 2050
GAGCGCAGGACGGAAGCTCGGTGCGGGTGCGGCCTC | 964 | 702 | 938 | 917
ATCTCCACATCCTCCCCATCGACCGCATGGTTTACC | 439 | 1970 | 653 | 3450
CCTGTACGGAAGCTACTCTGGTTTCATGTGGTTTCA | 441 | 904 | 654 | 1030
TGAAGTTGGTGTTTTCCGGGGGCGGTTTTTCCATTG | 504 | 897 | 451 | 969
AGCTGAGAGCCTGCCGGAAGCCACAGCTTCTTCTCG | 4180 | 801 | 5670 | 1200
CCAAGCACTTCCTGCTGTTAGCTTTGTGGGCTGAGT | 826 | 860 | 1020 | 1600
CCCCTCAGCTTCCGGGTGCTGCGGCCGCGGCCGAGA | 646 | 827 | 999 | 1980
AGCTTGACGAAGGCTTCCTGTGGTTTGGGTTGATGT | 486 | 824 | 964 | 1530
CCAGAATGCAGGAAGTGCTGTGGTTTGACTTTGTTT | 3550 | 831 | 9350 | 1970

Sequence | ETS1 binding intensity (ETS1 [1]) | RUNX1 binding intensity (RUNX1 [2]) | ETS1 binding intensity (ETS1 [3]) | RUNX1 binding intensity (RUNX1 [4])
ACAACTTCCTGTGGGATTTTTGGTGTCTGCGGCTCA | 818 | 811 | 858 | 2810
GCCCGCGGCTCCGGAAGCGGCTGCGGCCCCGACCGG | 3000 | 678 | 3860 | 1040
ACATGGTCTCGCTTCCTGTTTACACCACAGAAAGCT | 2820 | 1040 | 4140 | 1850
AGGGCATTTCCTTTGGGGCTGGTGGTCACGGACAAC | 471 | 723 | 381 | 1430
CTCTGAACTTCCTCTCTTTTAACCACAACTTACTAC | 549 | 10500 | 1420 | 14100
CTTCTTTCCAGAGGATGTGGCTTCAGCGGGAGAGCT | 1250 | 817 | 1830 | 1030
CGAGTAGAGATAGCAGGAAGTGGTTTATTCTGAGGT | 6000 | 784 | 12600 | 1800
GGTAAAGCAACAGGATGTGGGTGTCTGACTTACAAT | 4330 | 700 | 6760 | 1790
ACACACTGACTTCCTGTTGTGGGAGATAAAGTGTGG | 2500 | 698 | 2780 | 1730
TTTAGACACCGCTTCCTGCCACAAGCCCAAGACTTA | 758 | 918 | 839 | 3470
TGTCCGCACCCCACTTCCGCCCCGCAGAGGGCAACG | 2960 | 890 | 3480 | 3130
CTGCCGCTGCCTTCCGCCCCCACACACGCACACCAC | 686 | 1240 | 741 | 1640
ACTTTCGCGACGCAGGAAGCGCCCACAAAGGGAGGA | 2020 | 802 | 3000 | 889
AGAAGCAGGCATGCAGGATGTGGTTAGTGCATGGTA | 2230 | 900 | 17400 | 3740
TCTGGGGGAGGGGAAGGATGTGGTTTGCAGAGCGGA | 873 | 1020 | 5630 | 1470
CAGAGGACAGGATGCCAACCCCAAAACCGCAGCGAC | 733 | 4020 | 6200 | 9280
CCCAGGCTTCCGGGTTGAATATGTGGGCTGAGGCGA | 455 | 819 | 415 | 1420
GCAAACAGCACATCCGGTGTGGTCGACGGGTCCTCC | 5820 | 728 | 6160 | 1830
